Assay results published in the supplement of paper PMC8269313.
Structures can show the parent of a compound that is named as a salt.

Tested on: 4T1
Assay: % inhibition of 4T1 cell number vs DMSO control; higher = stronger growth inhibition
Conditions: 1 µM, 3 days
Summary of the method: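 4T1-H2B-GFP mouse breast cancer cells (3000 per well, 2% FBS medium) were seeded in 96-well imaging plates on plastic, denuded lung or mCAF1 fibroblast-derived matrix, Matrigel (15 μg/mL) or 0.2% gelatin; edge wells were left unused. After 16 h, kinase inhibitors were added at 1 μM final for 3 days. Plates were formalin-fixed, DAPI-stained and imaged on an INCell Analyzer 2200, and GFP-positive nuclei were counted. Percent inhibition of cell number was calculated relative to DMSO control.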

[1] = substrate: lung fibroblast-derived matrix
[2] = substrate: mCAF1 fibroblast-derived matrix

Row | Compound | % inhibition of 4T1 cell number (substrate: Matrigel) [%] | % inhibition of 4T1 cell number (substrate: gelatin) [%] | % inhibition of 4T1 cell number [1] [%] | % inhibition of 4T1 cell number [2] [%] | % inhibition of 4T1 cell number (substrate: plastic) [%]
1 | Fc1ccc(-c2nc3n(c2-c2ccncc2)CCS3)cc1 | 28.9 | 18.4 | -11.4 | 18.8 | 9.54
2 | COc1cccc(-c2cc(=O)c3ccccc3o2)c1N | -3.15 | -1.31 | -10.2 | 25.7 | -41.4
3 | Cn1cc(C2=C(c3cn(CCCSC(=N)N)c4ccccc34)C(=O)NC2=O)c2ccccc21 | -9.32 | 35.1 | -2.42 | 48.6 | -25.7
4 | CCCOc1ccc(/C=C2/SC(=O)NC2=O)cc1 [PIM1/2 Kinase Inhibitor VI] | 16.2 | 22.9 | 2.3 | -16.9 | -1.33
5 | CN[C@@H]1C[C@H]2O[C@@](C)([C@@H]1OC)n1c3ccccc3c3c4c(c5c6ccccc6n2c5c31)C(=O)N[C@H]4O | 99.4 | 99.2 | 14.1 | 88.8 | 95.5
6 | COc1cc2ncnc(Nc3cccc(O)c3)c2cc1OC [WHI-P180, Hydrochloride] | 35.6 | 65.6 | 9.03 | -4.63 | 37.6
7 | O=C(Nc1ccncc1)Nc1c(Cl)cc(Cl)cc1Cl [Rho Kinase Inhibitor II] | -9.94 | -2.18 | -4.7 | -19.5 | -18.6
8 | Nc1ccc(-c2cccc3c(=O)cc(N4CCOCC4)oc23)cc1 | -40.7 | -16.5 | -12 | 28.6 | -60.7
9 | O=C1NC(=O)/C(=C/c2ccc3c(c2)OC(F)(F)O3)S1 [PI 3-Kg Inhibitor II] | 27.2 | 11.1 | 39.7 | 5.87 | 37.8
10 | CC(C)n1cnc2c(NCc3ccccc3O)nc(NCCCO)nc21 [Cdk Inhibitor, p35] | 20.1 | 13.4 | -6.35 | -51.8 | 14.9
11 | C[C@@H](N)C1CCC(C(=O)Nc2ccncc2)CC1 (stereo not given in full) | -13.2 | -4.77 | -5.27 | 9.93 | -47.5
12 | O=C(Nc1ccc(-c2cn[nH]c2)cc1)C1COc2ccccc2O1 (stereo not given) [Rho Kinase Inhibitor V] | -9.35 | 14.6 | -8.88 | 7.12 | -3.09
13 | NC(N)=NCCNS(=O)(=O)c1cccc2cnccc12 [HA 1004, Dihydrochloride] | -14.8 | -0.694 | -2.73 | -8.89 | -48.5
14 | CCN(CC)CCNC(=O)c1c(C)[nH]c(/C=C2\C(=O)Nc3ccc(Cl)cc32)c1C | 62.3 | 70 | -10.6 | 52.4 | 74.3
15 | COc1cc2ncnc(N3CCN(C(=O)Nc4ccc(Oc5ccccc5)cc4)CC3)c2cc1OC [PDGF Receptor Tyrosine Kinase Inhibitor III] | -4.76 | -15.1 | -1.37 | 49.3 | -34.7
16 | Nc1ncnc2c1c(I)cn2[C@@H]1O[C@H](CO)[C@@H](O)[C@H]1O [5-Iodotubercidin] | 15.7 | 59.3 | 7.74 | 34.1 | 24.1
17 | COc1ccc(-c2cnc3c(-c4ccsc4)cnn3c2)cc1 [VEGF Receptor 2 Kinase Inhibitor IV] | 8.54 | 30.6 | -18.1 | 5.85 | -14.5
18 | O=c1c2ccccc2[nH]c(=S)n1CCN1CCC(=C(c2ccc(F)cc2)c2ccc(F)cc2)CC1 [Diacylglycerol Kinase Inhibitor II] | 8.29 | -29.1 | -1.99 | -11 | -33.4
19 | CN1C(=O)C(c2c[nH]c3ccccc23)=C(c2c[nH]c3ccccc23)C1=O [Bisindolylmaleimide V] | 82.1 | 67 | -9.51 | -40.4 | 50.7
20 | CC(=O)O/N=C1/C(c2c(O)[nH]c3cc(Br)ccc23)=Nc2ccccc21 [GSK-3 Inhibitor X] | -22.6 | 52.7 | -8.8 | 59.3 | 58.1
21 | O=C(O)C=Cc1cc(Br)c(Br)c(Br)c1Br [Casein Kinase II Inhibitor III, TBCA] | 33.8 | 27.7 | 2.78 | 2.33 | 40.6
22 | C[S+]([O-])c1ccc(-c2nc(-c3ccc(F)cc3)c(-c3ccncc3)[nH]2)cc1 (stereo not given) | 28.8 | 44.4 | 99.2 | 14.9 | 23.3
23 | c1cc(-c2cnn3cc(-c4ccc(OCCN5CCCCC5)cc4)cnc23)ccn1 [AMPK Inhibitor, Compound C] | 49.6 | 27.5 | 12.9 | 7.87 | 52.8
24 | CCOc1nc(NC(=O)Cc2cc(OC)ccc2OC)cc(N)c1C#N [JNK Inhibitor VIII] | -7.17 | 11.6 | -17.8 | 31.4 | -42.5
25 | O=C1NC(=O)C(c2c[nH]c3ccccc23)=C1c1c[nH]c2ccccc12 [Bisindolylmaleimide IV] | 24.5 | -65.7 | 47.8 | 17.1 | -20.6
26 | CCC(CO)Nc1nc(NCc2ccccc2)c2ncn(C(C)C)c2n1 [Roscovitine, (S)-Isomer] | -4.8 | 59.2 | 1.55 | 29.4 | -6.54
27 | Cc1cc2ncc(-c3ccccc3)nc2cc1C | 1.93 | 65.9 | -4.16 | 30.3 | 45.2
